Experimental data reported in PubChem BioAssay (NCI).
The panel holds about 83,000 compounds, 20% with a hit somewhere; the sample as a whole holds those more often.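 Method: cells in 96-well plates; compound added at one concentration; 48 h incubation; percent growth measured; values under 10 scored active.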 Calls of active or inactive are those of the source.

Assays:
Test in all cases: NCI-60 one-dose screen, 48 h (100 = growth as untreated, 0 = no growth, -100 = all killed)
Conditions in all cases: 10 µM unless noted
EKVX NSCLC = tested on: EKVX NSCLC
SN12C renal = tested on: SN12C renal
UO-31 renal = tested on: UO-31 renal
TK-10 renal = tested on: TK-10 renal
ACHN renal = tested on: ACHN renal
CAKI-1 renal = tested on: CAKI-1 renal
A498 renal = tested on: A498 renal
CCRF-CEM leukemia = tested on: CCRF-CEM leukemia
MOLT-4 leukemia = tested on: MOLT-4 leukemia
SR leukemia = tested on: SR leukemia

Measured: growth

COC(=O)C1=Nc2ccc(F)cc2/C1=C/c1sc(=S)[nH]c1O
inactive: EKVX NSCLC 36.8% | SN12C renal 27.3% | UO-31 renal 14.7% | TK-10 renal 56% | ACHN renal 25.1% | CAKI-1 renal 20% | A498 renal 25.7% | CCRF-CEM leukemia 11.9% | MOLT-4 leukemia 13.7% | SR leukemia 22.3%

Cn1c(/C=C(\C#N)c2cccc(C(F)(F)F)c2)nc2c(N3CCOCC3)nc(Cl)nc21
inactive: A498 renal 10.8% | SR leukemia 10.3%
active: EKVX NSCLC -76.2% | SN12C renal -0.107% | UO-31 renal -100% | TK-10 renal -67% | ACHN renal -100% | CAKI-1 renal -94% | CCRF-CEM leukemia 4.85% | MOLT-4 leukemia -14.3%

COc1ccc(C2Nc3ncnc(N)c3N=C3c4ccccc4C(=O)C32)cc1 (stereo not drawn)
inactive: EKVX NSCLC 94.5% | SN12C renal 140% | UO-31 renal 67% | TK-10 renal 123% | ACHN renal 92.4% | CAKI-1 renal 80.1% | A498 renal 99.2% | CCRF-CEM leukemia 97.9% | MOLT-4 leukemia 57.9%
active: SR leukemia 9.71%

O=C(Cn1cc(COc2ncnc3c2cnn3-c2ccccc2)nn1)Nc1cccc2ccccc12
inactive: EKVX NSCLC 85.5% | SN12C renal 96.8% | UO-31 renal 99.8% | TK-10 renal 108% | ACHN renal 91% | CAKI-1 renal 90.6% | A498 renal 88.8% | CCRF-CEM leukemia 96.6% | MOLT-4 leukemia 94.8% | SR leukemia 101%

O=C(Nc1ccc(N2CCNCC2)cn1)c1[nH]ncc1Nc1ncnc2sc3c(c12)CCC3
inactive: EKVX NSCLC 83.8% | SN12C renal 53.6% | UO-31 renal 72.6% | TK-10 renal 95.2% | CAKI-1 renal 54.3% | A498 renal 70.2% | MOLT-4 leukemia 14.3%
active: ACHN renal -76.5% | CCRF-CEM leukemia -7.26% | SR leukemia 0.52%

CCOC(=O)c1ccc(N=Cc2sc(=O)[nH]c2O)cc1
inactive: EKVX NSCLC 93.4% | SN12C renal 95.3% | UO-31 renal 83.1% | TK-10 renal 98.4% | ACHN renal 90.3% | CAKI-1 renal 88.1% | A498 renal 110% | CCRF-CEM leukemia 101% | MOLT-4 leukemia 99.9% | SR leukemia 117%

CC(C)c1ccc(S(=O)(=O)NC(=O)NC2CCCC2)cc1
inactive: EKVX NSCLC 98.1% | SN12C renal 97.1% | UO-31 renal 95.4% | TK-10 renal 101% | ACHN renal 103% | CAKI-1 renal 96.7% | A498 renal 102% | CCRF-CEM leukemia 98% | MOLT-4 leukemia 94.6% | SR leukemia 95.6%

Nc1ccc(-n2c(=O)oc3ccc(Cl)cc3c2=O)c(Cl)c1
active: EKVX NSCLC 4.42% | SN12C renal -0.532% | UO-31 renal 0.242% | TK-10 renal 8.25% | ACHN renal 5.28% | CAKI-1 renal -21.5% | A498 renal -67% | MOLT-4 leukemia -33.5%

COc1ccc(-c2c(-c3ccc(OC)c(O)c3)cnc3ncnn23)cc1
inactive: EKVX NSCLC 98.1% | SN12C renal 105% | UO-31 renal 94.1% | TK-10 renal 98% | ACHN renal 105% | CAKI-1 renal 95.1% | A498 renal 91.9% | CCRF-CEM leukemia 102% | MOLT-4 leukemia 100% | SR leukemia 109%

Cc1ccc(NC2=CC(=O)C(=O)c3ccccc32)c(C)c1
inactive: EKVX NSCLC 143% | SN12C renal 44.1% | UO-31 renal 71.2% | TK-10 renal 80.8% | ACHN renal 15.9% | CAKI-1 renal 82.7% | A498 renal 109% | CCRF-CEM leukemia 43.7% | MOLT-4 leukemia 36.9% | SR leukemia 56.4%

NCCNc1nc2ccccc2c2c(=O)c3cc(F)cc(Cl)c3sc12
inactive: A498 renal 46.9% | MOLT-4 leukemia 29.1%
active: EKVX NSCLC -68.5% | SN12C renal -83.7% | UO-31 renal -93.7% | TK-10 renal -30.6% | ACHN renal -94.7% | CAKI-1 renal -96.3% | CCRF-CEM leukemia -28.1% | SR leukemia -27.7%

Cc1ccccc1CNC(=O)C1CN(c2ccc(Cl)cc2)N(c2ccc(Cl)cc2)C1=O (stereo not drawn)
inactive: EKVX NSCLC 91.8% | SN12C renal 90.8% | UO-31 renal 64.1% | TK-10 renal 91.3% | ACHN renal 87.4% | CAKI-1 renal 71.6% | A498 renal 86.2% | CCRF-CEM leukemia 84.3% | MOLT-4 leukemia 81.1% | SR leukemia 59.8%

CC(=O)c1ccc2oc(=O)n(Cc3ccc(C#N)cc3)c(=O)c2c1
inactive: EKVX NSCLC 101% | SN12C renal 99.3% | UO-31 renal 85.6% | TK-10 renal 103% | ACHN renal 104% | CAKI-1 renal 94.6% | A498 renal 91.1% | CCRF-CEM leukemia 106% | MOLT-4 leukemia 107% | SR leukemia 109%

O=C(c1nc2ccccc2[nH]1)C1C(c2ccc([N+](=O)[O-])cc2)C2CC3CCCCC3N2[C@@]12C(=O)Nc1cc(Cl)ccc12 (stereo partly drawn)
active: A498 renal -1.18% | MOLT-4 leukemia 8.23%
inactive: EKVX NSCLC 16.6% | SN12C renal 34.1% | UO-31 renal 13.1% | TK-10 renal 36.7% | ACHN renal 18.4% | CAKI-1 renal 41.5% | CCRF-CEM leukemia 24.2% | SR leukemia 19.6%

O=C(NN1C(=O)CSC1c1ccc(Cl)cc1)c1[nH]c2ccc(F)cc2c1-c1ccccc1 (stereo not drawn)
inactive: EKVX NSCLC 49.3% | SN12C renal 44.1% | UO-31 renal 36.3% | TK-10 renal 66.9% | ACHN renal 43.8% | CAKI-1 renal 32.1% | A498 renal 84.3% | CCRF-CEM leukemia 34.3% | MOLT-4 leukemia 34.1% | SR leukemia 48.9%

Nc1nc(-c2cnccn2)nn1-c1nc2ccccc2s1
inactive: EKVX NSCLC 94.6% | SN12C renal 101% | UO-31 renal 99.6% | TK-10 renal 117% | ACHN renal 108% | CAKI-1 renal 96.8% | A498 renal 118% | CCRF-CEM leukemia 97.4% | MOLT-4 leukemia 94.7% | SR leukemia 98.4%

COc1cc(/C=C2\CN(C)C/C(=C\c3cc(CN4CCOCC4)c(O)c(OC)c3)C2=O)cc(CN2CCOCC2)c1O
inactive: EKVX NSCLC 80.6% | SN12C renal 35% | UO-31 renal 76.6% | TK-10 renal 91.9% | ACHN renal 47.5% | CAKI-1 renal 82.7% | A498 renal 81.8% | CCRF-CEM leukemia 32.1% | MOLT-4 leukemia 30% | SR leukemia 32.6%

CSc1nc2c(c(=O)n1C)N=C1c3ccccc3C(=O)C1C(c1ccccc1)N2 (stereo not drawn)
inactive: EKVX NSCLC 75.4% | SN12C renal 138% | UO-31 renal 71.1% | TK-10 renal 101% | ACHN renal 75.5% | CAKI-1 renal 53.4% | A498 renal 99.9% | CCRF-CEM leukemia 82.6% | MOLT-4 leukemia 84% | SR leukemia 27.1%

COc1ccc(-n2c(C(O)c3ccccc3)nn(CN3CCOCC3)c2=S)cc1 (stereo not drawn)
inactive: EKVX NSCLC 111% | SN12C renal 91% | UO-31 renal 77.5% | TK-10 renal 119% | ACHN renal 88.6% | CAKI-1 renal 97% | A498 renal 115% | CCRF-CEM leukemia 96.6% | MOLT-4 leukemia 123% | SR leukemia 193%

COc1cc(/C=C2\CCC/C(=C\c3cc(CN4CCCCC4)c(O)c(OC)c3)C2=O)cc(CN2CCCCC2)c1O
inactive: EKVX NSCLC 87.3% | SN12C renal 72.5% | UO-31 renal 58.3% | TK-10 renal 115% | ACHN renal 83.8% | CAKI-1 renal 106% | A498 renal 90.9% | CCRF-CEM leukemia 45.7% | MOLT-4 leukemia 49.8%
active: SR leukemia 6.77%

O=C(c1nc2ccccc2[nH]1)C1C(c2ccc(F)cc2)C2CC3CCCCC3N2[C@@]12C(=O)Nc1ccc(Cl)cc12 (stereo partly drawn)
inactive: EKVX NSCLC 39.5% | SN12C renal 52% | UO-31 renal 30.9% | TK-10 renal 72.9% | ACHN renal 43.1% | CAKI-1 renal 54.8% | A498 renal 39.8% | CCRF-CEM leukemia 33.3% | MOLT-4 leukemia 11.4% | SR leukemia 21%

O=c1c2cc(F)ccc2sc2c(Nc3ccncc3)nc3ccccc3c12
inactive: EKVX NSCLC 35.8% | SN12C renal 90% | TK-10 renal 78.6% | ACHN renal 28.5% | CAKI-1 renal 82.5% | A498 renal 63.9%
active: UO-31 renal -83.3% | CCRF-CEM leukemia -27.4% | MOLT-4 leukemia -36.9% | SR leukemia -4.43%

CC(C)CCOc1ccc(-c2n[nH]c(C(F)(F)F)c2-c2cncc(C#N)c2)c(O)c1
active: EKVX NSCLC 3.52% | SN12C renal 3.81% | UO-31 renal 3.89% | ACHN renal 8.84% | CAKI-1 renal 9.47% | A498 renal -25.5% | CCRF-CEM leukemia 6.67%
inactive: TK-10 renal 11.4% | MOLT-4 leukemia 23% | SR leukemia 33.7%

O=C(/C=C/c1ccc(C(F)(F)F)cc1)c1ccc(Nc2nc(NCCO)nc(N3CCOCC3)n2)cc1
inactive: EKVX NSCLC 65.4% | SN12C renal 71.5% | UO-31 renal 48% | TK-10 renal 81.8% | ACHN renal 36.5% | CAKI-1 renal 53.1% | A498 renal 98% | CCRF-CEM leukemia 10.3% | SR leukemia 19%
active: MOLT-4 leukemia 5.76%

Nc1cccc(Nc2cc(S(=O)(=O)O)c(N)c3c2C(=O)c2ccccc2C3=O)c1
inactive: EKVX NSCLC 85.1% | SN12C renal 99% | UO-31 renal 110% | TK-10 renal 107% | ACHN renal 96.3% | CAKI-1 renal 92.8% | A498 renal 102% | CCRF-CEM leukemia 101% | MOLT-4 leukemia 103% | SR leukemia 115%
